# From ChEMBL document CHEMBL1961873, “Compounds: GSK PKIS; Assays: Nanosyn kinase panel” (2012)
# Assays:
# [1] = target: Sphingosine kinase 1 (Homo sapiens) (UniProt Q9NYA1); settings: at 1 µM;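 further: mean SPHK1 inhibition value reported from the GSK PKIS kinase panel screen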
# [2] = target: T1, Sphingosine kinase 2 (Homo sapiens) (UniProt Q9NRA0); settings: at 0.1 µM
# T1 sequence (whole entry): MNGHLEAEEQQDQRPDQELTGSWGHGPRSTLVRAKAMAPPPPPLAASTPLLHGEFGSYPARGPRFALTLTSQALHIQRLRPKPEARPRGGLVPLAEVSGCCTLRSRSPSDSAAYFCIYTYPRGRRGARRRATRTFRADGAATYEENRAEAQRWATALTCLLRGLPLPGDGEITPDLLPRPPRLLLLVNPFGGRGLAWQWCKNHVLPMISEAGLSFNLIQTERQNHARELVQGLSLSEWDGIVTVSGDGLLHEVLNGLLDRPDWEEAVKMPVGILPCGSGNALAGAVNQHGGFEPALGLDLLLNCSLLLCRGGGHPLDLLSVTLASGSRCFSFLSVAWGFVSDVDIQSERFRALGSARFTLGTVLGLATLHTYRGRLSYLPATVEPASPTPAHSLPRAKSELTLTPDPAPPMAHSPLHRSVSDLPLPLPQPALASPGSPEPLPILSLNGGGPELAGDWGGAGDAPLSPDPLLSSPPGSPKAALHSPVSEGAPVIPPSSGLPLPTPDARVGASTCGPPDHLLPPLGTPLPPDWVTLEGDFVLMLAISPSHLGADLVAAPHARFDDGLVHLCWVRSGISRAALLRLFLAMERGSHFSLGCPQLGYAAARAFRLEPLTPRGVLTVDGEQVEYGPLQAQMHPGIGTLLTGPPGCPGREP
# [3] = target: T1, Sphingosine kinase 2 (Homo sapiens); settings: at 1 µM
# [4] = target: Casein kinase II subunit alpha (Homo sapiens) (UniProt P68400); settings: at 0.1 µM
# [5] = target: Casein kinase II subunit alpha (Homo sapiens) (UniProt P68400); settings: at 1 µM
# [6] = target: T2, Inhibitor of nuclear factor kappa-B kinase subunit alpha (Homo sapiens) (UniProt O15111); settings: at 0.1 µM
# T2 sequence (whole entry): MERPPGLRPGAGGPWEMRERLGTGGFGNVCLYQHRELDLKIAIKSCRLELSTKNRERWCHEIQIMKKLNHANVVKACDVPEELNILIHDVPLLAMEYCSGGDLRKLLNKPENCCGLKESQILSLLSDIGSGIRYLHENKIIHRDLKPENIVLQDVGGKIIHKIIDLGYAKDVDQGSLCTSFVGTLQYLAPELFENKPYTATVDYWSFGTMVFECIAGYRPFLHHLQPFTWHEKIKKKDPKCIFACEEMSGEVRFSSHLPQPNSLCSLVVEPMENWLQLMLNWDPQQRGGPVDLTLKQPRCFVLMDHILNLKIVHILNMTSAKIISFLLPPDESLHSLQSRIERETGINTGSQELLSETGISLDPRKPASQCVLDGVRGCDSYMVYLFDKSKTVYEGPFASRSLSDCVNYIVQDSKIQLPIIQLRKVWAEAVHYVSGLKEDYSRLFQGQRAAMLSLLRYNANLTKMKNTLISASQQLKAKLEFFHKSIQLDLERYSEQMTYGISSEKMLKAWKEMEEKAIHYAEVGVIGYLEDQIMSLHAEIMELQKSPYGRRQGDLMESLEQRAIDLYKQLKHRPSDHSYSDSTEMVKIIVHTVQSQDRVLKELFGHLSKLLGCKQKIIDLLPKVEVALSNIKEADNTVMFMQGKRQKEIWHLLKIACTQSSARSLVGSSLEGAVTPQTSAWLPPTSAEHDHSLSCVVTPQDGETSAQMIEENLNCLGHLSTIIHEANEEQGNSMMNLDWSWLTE
# [7] = target: T2, Inhibitor of nuclear factor kappa-B kinase subunit alpha (Homo sapiens); settings: at 1 µM
# [8] = target: T3, Inhibitor of nuclear factor kappa-B kinase subunit beta (Homo sapiens) (UniProt O14920); settings: at 0.1 µM
# T3 sequence (whole entry): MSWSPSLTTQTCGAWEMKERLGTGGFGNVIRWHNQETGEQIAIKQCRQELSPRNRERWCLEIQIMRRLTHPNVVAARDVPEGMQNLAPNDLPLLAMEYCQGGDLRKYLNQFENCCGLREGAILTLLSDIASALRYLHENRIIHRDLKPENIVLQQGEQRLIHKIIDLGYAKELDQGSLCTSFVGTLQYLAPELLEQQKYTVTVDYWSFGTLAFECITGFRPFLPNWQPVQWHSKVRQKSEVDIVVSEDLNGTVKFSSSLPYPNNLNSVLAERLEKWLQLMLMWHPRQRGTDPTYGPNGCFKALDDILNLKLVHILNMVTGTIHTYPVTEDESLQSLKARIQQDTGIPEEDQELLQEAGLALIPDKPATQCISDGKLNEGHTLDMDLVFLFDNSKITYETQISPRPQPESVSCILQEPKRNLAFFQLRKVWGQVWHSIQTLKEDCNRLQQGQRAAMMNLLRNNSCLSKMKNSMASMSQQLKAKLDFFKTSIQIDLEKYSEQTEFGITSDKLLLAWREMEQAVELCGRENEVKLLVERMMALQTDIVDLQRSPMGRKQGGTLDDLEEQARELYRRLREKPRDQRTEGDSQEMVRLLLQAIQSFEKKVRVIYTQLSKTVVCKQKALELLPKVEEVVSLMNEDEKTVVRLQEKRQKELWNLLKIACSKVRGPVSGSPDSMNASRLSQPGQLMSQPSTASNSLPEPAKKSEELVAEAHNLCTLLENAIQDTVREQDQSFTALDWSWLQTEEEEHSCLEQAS
# [9] = target: T3, Inhibitor of nuclear factor kappa-B kinase subunit beta (Homo sapiens); settings: at 1 µM
# [10] = target: T4, Inhibitor of nuclear factor kappa-B kinase subunit epsilon (Homo sapiens) (UniProt Q14164); settings: at 0.1 µM
# T4 sequence (whole entry): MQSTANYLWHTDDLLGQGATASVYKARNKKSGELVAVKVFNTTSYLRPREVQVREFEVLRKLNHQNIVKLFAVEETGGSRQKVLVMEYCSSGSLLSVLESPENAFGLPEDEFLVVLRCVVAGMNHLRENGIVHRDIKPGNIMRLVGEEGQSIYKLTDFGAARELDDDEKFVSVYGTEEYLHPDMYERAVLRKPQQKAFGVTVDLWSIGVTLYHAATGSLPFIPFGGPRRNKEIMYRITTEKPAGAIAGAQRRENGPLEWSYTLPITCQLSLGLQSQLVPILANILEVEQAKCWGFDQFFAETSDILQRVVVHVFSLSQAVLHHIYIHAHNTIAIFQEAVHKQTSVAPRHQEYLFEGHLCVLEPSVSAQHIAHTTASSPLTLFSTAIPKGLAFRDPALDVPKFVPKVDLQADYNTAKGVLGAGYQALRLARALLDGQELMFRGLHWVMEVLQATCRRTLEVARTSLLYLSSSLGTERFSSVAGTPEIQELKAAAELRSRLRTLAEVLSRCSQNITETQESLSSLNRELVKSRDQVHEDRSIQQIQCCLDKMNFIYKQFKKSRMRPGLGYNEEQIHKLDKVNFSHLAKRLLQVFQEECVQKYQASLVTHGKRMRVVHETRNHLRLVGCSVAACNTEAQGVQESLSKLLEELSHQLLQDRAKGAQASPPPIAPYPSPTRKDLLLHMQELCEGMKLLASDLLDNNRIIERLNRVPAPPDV
# [11] = target: T4, Inhibitor of nuclear factor kappa-B kinase subunit epsilon (Homo sapiens); settings: at 1 µM
# [12] = target: T5, Serine/threonine-protein kinase Nek1 (Homo sapiens) (UniProt Q96PY6); settings: at 0.1 µM
# T5 sequence (whole entry): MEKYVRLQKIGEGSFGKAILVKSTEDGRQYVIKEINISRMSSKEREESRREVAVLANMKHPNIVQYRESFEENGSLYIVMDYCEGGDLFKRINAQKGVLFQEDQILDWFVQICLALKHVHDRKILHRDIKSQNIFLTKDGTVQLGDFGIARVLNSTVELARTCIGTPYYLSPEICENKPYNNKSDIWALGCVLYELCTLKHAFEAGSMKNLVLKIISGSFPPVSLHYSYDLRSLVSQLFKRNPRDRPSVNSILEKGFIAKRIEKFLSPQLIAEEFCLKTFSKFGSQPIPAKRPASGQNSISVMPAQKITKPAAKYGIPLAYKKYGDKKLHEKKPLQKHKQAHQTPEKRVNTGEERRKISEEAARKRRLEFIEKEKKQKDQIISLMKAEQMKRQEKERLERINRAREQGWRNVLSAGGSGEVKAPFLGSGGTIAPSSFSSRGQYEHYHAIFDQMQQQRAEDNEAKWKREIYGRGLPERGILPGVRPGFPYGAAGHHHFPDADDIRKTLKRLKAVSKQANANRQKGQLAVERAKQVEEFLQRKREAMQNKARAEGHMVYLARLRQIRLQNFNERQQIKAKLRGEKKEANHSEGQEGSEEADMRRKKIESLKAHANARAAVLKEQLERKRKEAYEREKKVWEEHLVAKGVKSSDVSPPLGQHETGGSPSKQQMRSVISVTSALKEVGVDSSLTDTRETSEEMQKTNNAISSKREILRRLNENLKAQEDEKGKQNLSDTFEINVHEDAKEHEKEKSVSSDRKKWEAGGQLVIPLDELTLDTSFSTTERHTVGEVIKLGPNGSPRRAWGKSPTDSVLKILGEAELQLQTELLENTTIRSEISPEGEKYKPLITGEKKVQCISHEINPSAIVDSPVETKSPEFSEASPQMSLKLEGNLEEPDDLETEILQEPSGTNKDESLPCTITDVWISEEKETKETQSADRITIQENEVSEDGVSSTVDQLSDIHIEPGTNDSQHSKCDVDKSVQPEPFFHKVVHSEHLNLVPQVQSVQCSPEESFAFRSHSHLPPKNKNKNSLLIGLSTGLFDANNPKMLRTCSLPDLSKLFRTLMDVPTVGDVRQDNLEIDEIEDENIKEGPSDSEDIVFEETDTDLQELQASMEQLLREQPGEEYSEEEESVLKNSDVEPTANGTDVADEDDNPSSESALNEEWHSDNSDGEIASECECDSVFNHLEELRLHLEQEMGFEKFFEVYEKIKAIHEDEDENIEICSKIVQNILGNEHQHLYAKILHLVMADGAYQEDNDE
# [13] = target: T5, Serine/threonine-protein kinase Nek1 (Homo sapiens); settings: at 1 µM
# [14] = target: T6, Serine/threonine-protein kinase Nek2 (Homo sapiens) (UniProt P51955); settings: at 0.1 µM
# T6 sequence (whole entry): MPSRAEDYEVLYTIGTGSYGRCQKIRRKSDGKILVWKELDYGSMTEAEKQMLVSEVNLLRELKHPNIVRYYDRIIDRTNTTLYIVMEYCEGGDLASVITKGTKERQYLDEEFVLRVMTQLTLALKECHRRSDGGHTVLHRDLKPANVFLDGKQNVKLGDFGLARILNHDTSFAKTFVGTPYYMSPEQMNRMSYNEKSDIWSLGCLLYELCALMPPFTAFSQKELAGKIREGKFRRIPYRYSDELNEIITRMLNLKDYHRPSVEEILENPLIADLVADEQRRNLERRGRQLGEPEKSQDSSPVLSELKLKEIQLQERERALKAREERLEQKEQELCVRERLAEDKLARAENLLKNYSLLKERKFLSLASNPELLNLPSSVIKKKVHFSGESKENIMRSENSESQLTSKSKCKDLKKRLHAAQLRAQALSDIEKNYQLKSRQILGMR
# [15] = target: T6, Serine/threonine-protein kinase Nek2 (Homo sapiens); settings: at 1 µM
# [16] = target: Serine/threonine-protein kinase Nek6 (Homo sapiens) (UniProt Q9HC98); settings: at 0.1 µM
# [17] = target: Serine/threonine-protein kinase Nek6 (Homo sapiens) (UniProt Q9HC98); settings: at 1 µM
# [18] = target: Serine/threonine-protein kinase Nek7 (Homo sapiens) (UniProt Q8TDX7); settings: at 0.1 µM
# [19] = target: Serine/threonine-protein kinase Nek7 (Homo sapiens) (UniProt Q8TDX7); settings: at 1 µM
# [20] = target: T7, Serine/threonine-protein kinase Nek9 (Homo sapiens) (UniProt Q8TD19); settings: at 0.1 µM;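 further: reported value is the mean percent inhibition of NEK9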
# T7 sequence (whole entry): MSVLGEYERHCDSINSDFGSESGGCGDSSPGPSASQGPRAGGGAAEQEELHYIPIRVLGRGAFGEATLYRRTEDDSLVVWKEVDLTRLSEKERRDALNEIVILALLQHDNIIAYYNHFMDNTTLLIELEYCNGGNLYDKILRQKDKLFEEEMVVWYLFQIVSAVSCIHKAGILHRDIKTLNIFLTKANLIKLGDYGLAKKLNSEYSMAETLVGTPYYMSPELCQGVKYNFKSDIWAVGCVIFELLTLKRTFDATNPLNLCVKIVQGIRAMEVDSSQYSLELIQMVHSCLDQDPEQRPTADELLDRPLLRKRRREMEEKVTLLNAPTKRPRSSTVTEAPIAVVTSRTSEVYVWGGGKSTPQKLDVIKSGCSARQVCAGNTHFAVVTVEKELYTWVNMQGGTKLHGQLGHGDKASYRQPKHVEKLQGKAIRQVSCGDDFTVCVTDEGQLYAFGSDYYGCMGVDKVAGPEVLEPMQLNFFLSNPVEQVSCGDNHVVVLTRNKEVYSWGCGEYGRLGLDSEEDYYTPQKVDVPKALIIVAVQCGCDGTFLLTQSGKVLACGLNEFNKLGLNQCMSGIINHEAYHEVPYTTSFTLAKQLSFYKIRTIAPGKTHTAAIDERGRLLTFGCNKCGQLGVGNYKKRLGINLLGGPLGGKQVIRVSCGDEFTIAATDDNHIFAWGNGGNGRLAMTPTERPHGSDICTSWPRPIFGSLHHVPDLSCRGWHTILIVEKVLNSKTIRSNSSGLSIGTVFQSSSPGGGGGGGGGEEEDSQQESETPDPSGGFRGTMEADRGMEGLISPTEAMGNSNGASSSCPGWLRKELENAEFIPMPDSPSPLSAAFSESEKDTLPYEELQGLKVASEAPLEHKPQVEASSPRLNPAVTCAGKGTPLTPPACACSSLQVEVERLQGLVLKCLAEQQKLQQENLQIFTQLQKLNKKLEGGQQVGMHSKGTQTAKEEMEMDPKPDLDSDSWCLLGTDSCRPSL
# Chain of Serine/threonine-protein kinase Nek7 (Homo sapiens) (Q8TDX7 whole entry, looked up): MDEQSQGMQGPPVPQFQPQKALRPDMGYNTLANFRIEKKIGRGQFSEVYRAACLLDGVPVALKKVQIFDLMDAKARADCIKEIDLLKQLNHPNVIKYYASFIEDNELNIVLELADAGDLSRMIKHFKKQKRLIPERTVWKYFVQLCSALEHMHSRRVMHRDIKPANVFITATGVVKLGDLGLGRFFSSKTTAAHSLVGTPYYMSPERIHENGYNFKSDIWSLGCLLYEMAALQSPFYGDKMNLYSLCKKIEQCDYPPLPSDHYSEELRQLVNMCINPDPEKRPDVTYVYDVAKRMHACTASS
# Chain of Casein kinase II subunit alpha (Homo sapiens) (P68400 whole entry, looked up): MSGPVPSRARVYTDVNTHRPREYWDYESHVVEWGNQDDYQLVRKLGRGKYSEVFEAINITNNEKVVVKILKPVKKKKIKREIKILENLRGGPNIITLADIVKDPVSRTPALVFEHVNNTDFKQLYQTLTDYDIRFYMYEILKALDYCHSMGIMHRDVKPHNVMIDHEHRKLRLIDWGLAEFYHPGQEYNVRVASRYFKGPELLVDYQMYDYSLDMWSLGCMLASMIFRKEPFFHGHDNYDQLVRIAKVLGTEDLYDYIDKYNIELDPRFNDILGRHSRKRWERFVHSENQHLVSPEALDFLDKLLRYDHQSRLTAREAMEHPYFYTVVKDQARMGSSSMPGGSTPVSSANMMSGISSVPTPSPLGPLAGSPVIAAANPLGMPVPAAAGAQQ
# Chain of Serine/threonine-protein kinase Nek6 (Homo sapiens) (Q9HC98 whole entry): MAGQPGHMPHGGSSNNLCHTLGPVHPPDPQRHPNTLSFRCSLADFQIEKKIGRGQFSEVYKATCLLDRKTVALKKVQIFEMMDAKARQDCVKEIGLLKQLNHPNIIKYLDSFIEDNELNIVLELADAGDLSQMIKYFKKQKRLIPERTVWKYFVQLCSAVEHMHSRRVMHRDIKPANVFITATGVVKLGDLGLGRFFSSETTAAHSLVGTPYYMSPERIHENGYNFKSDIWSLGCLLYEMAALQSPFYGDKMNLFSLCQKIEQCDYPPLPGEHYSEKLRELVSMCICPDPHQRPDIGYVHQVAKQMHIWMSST
# Chain of Sphingosine kinase 1 (Homo sapiens) (Q9NYA1 whole entry): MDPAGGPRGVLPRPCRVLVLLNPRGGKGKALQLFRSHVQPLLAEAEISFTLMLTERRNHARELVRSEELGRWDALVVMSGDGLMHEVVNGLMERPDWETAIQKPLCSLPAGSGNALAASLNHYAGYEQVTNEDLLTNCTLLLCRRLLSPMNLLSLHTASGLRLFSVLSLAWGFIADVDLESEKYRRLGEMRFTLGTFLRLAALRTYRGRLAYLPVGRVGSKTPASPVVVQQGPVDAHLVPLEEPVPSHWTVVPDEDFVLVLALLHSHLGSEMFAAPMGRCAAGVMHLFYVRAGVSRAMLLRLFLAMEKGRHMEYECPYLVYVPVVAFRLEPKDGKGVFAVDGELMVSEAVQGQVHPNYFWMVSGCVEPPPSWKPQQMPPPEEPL
smiles,measurement,setting,value
Cc1ccc(-c2cc3c(NC(=O)C4CC4)ncnc3o2)cc1,inhibition,[1],-8.41%
same,inhibition,[2],-0.23%
same,inhibition,[3],-0.24%
same,inhibition,[4],2.02%
same,inhibition,[5],10.8%
same,inhibition,[6],4.84%
same,inhibition,[7],1.2%
same,inhibition,[8],2.98%
same,inhibition,[9],4.2%
same,inhibition,[10],4.06%
same,inhibition,[11],6.07%
same,inhibition,[12],1.85%
same,inhibition,[13],3.91%
same,inhibition,[14],4.58%
same,inhibition,[15],4.89%
same,inhibition,[16],3.4%
same,inhibition,[17],0.29%
same,inhibition,[18],3.17%
same,inhibition,[19],3.35%
same,inhibition,[20],3.07%
